Reference: PubChem BioAssay AID1159580 (chemical genetic matrix, 2015)
Values joined by “and” are separate entries in the source; they are usually repeats but may differ in a detail not shown here. Equal entries are not always repeated. Among all 5,500 compounds or so, about 2,000 (36%) were called active. Inconclusive results (about 18%) are left out. Some of the results follow. Unmarked numbers belong to inactive results. Rule as the data show it: active = normalized growth mostly below about 0.91 (no sharp cut-off); inconclusive = no clear call, values can overlap the other calls; inactive = mostly above about 0.92.

Test: chemical genetic growth profiling, strain panel (AID 1159580);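 also: tested at 20 µM; growth read once vehicle control cultures reached saturation at 30 °C; 1 = growth at the plate median or of vehicle wells; lower values mean less growth of the strain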
Settings: S. cerevisiae deletion strains, growth OD
[1] = locus YAR019C, strain CDC15, active compounds read low
[2] = locus YBL105C, strain PKC1, active compounds read low
[3] = locus YBR135W, strain CKS1, active compounds read low
[4] = locus YBR136W, strain MEC1, active compounds read low
[5] = locus YBR160W, strain CDC28, active compounds read low
[6] = locus YDL017W, strain CDC7, active compounds read low
[7] = locus YDL028C, strain MPS1, active compounds read low
[8] = locus YDL101C, strain DUN1, active compounds read low
[9] = locus YDL108W, strain KIN28, active compounds read low
[10] = locus YDL132W, strain cdc53, active compounds read low
[11] = locus YDL214C, strain PRR2, active compounds read low
[12] = locus YDR052C, strain DBF4, active compounds read low
[13] = locus YDR054C, strain cdc34, active compounds read low
[14] = locus YDR226W, strain ADK1, active compounds read low
[15] = locus YDR477W, strain SNF1, active compounds read low
[16] = locus YER123W, strain YCK3, active compounds read low
[17] = locus YER133W, strain GLC7, active compounds read low
[18] = locus YFL009W, strain cdc4, active compounds read low
[19] = locus YFL029C, strain CAK1, active compounds read low
[20] = locus YFR003C, strain YPI1, active compounds read low
[21] = locus YFR019W, strain FAB1, active compounds read low
[22] = locus YFR028C, strain CDC14, active compounds read low
[23] = locus YGR040W, strain KSS1, active compounds read low
[24] = locus YGR052W, strain FMP48, active compounds read low
[25] = locus YGR092W, strain DBF2, active compounds read low
[26] = locus YHR030C, strain SLT2, active compounds read low
[27] = locus YHR079C, strain IRE1, active compounds read low
[28] = locus YHR082C, strain KSP1, active compounds read low
[29] = locus YHR205W, strain SCH9, active compounds read low
[30] = locus YIL147C, strain SLN1, active compounds read low
[31] = locus YJL095W, strain BCK1, active compounds read low
[32] = locus YJL128C, strain PBS2, active compounds read low
[33] = locus YJL157C, strain FAR1, active compounds read low
[34] = locus YJR016C, strain ILV3, active compounds read low
[35] = locus YJR066W, strain TOR1 (second series), active compounds read low
[36] = locus YJR066W, strain TOR1, active compounds read low
[37] = locus YKL048C, strain ELM1, active compounds read low
[38] = locus YKL067W, strain YNK1, active compounds read low
[39] = locus YKL101W, strain HSL1, active compounds read low
[40] = locus YKL193C, strain SDS22, active compounds read low
[41] = locus YKL203C, strain TOR2, active compounds read low
[42] = locus YLR113W, strain HOG1, active compounds read low
[43] = locus YLR133W, strain CKI1, active compounds read low
[44] = locus YLR403W, strain SFP1, active compounds read low
[45] = locus YML070W, strain DAK1, active compounds read low
[46] = locus YMR001C, strain CDC5, active compounds read low
[47] = locus YMR205C, strain PFK2 (second series), active compounds read low
[48] = locus YMR277W, strain FCP1, active compounds read low
[49] = locus YNL006W, strain LST8, active compounds read low
[50] = locus YNL020C, strain ARK1, active compounds read low
[51] = locus YNL161W, strain CBK1, active compounds read low
[52] = locus YNL183C, strain NPR1, active compounds read low
[53] = locus YNL207W, strain RIO2, active compounds read low
[54] = locus YNL222W, strain SSU72, active compounds read low
[55] = locus YNL307C, strain MCK1 (second series), active compounds read low
[56] = locus YOL078W, strain AVO1, active compounds read low
[57] = locus YOL136C, strain PFK27, active compounds read low
[58] = locus YOR061W, strain CKA2, active compounds read low
[59] = locus YOR119C, strain RIO1, active compounds read low
[60] = locus YOR231W, strain MKK1, active compounds read low
[61] = locus YOR329C, strain SCD5, active compounds read low
[62] = locus YPL031C, strain PHO85, active compounds read low
[63] = locus YPL153C, strain RAD53, active compounds read low
[64] = locus YPL204W, strain HRR25, active compounds read low
[65] = locus YPL209C, strain IPL1, active compounds read low
[66] = locus YPL256C, strain CLN2, active compounds read low
[67] = locus YPR025C, strain CCL1, active compounds read low
[68] = locus YPR106W, strain ISR1, active compounds read low
[69] = locus YPR111W, strain DBF20, active compounds read low
[70] = strain NNK1, active compounds read low
[71] = strain TSCII, active compounds read low

Fc1cccc(Cl)c1CSc1nncn1-c1ccc(OCc2ccccc2)cc1
normalized growth (locus YAL013W, strain DEP1, active compounds read low): 0.976 | normalized growth [1]: 0.991 | normalized growth [2]: 1.01 | normalized growth [3]: 1 | normalized growth [4]: 1 | normalized growth [5]: 1.01 | normalized growth (locus YBR229C, strain ROT2, active compounds read low): 0.991 | normalized growth (locus YCL061C, strain MRC1, active compounds read low): 0.968 | normalized growth [6]: 1.01 | normalized growth [7]: 1 | normalized growth [8]: 0.997 and 0.986 | normalized growth [9]: 1 | normalized growth [10]: 0.994 | normalized growth [11]: 0.97 | normalized growth [12]: 0.996 | normalized growth [13]: 1.01 | normalized growth (locus YDR150W, strain NUM1, active compounds read low): 0.909 | normalized growth [14]: 0.999 | normalized growth [15]: 0.983 | normalized growth (locus YEL061C, strain CIN8, active compounds read low): 0.956 | normalized growth [16]: 0.958 | normalized growth [17]: 0.974 | normalized growth [18]: 1.01 | normalized growth [19]: 1 | normalized growth [20]: 1.01 | normalized growth [21]: 0.955 | normalized growth [22]: 0.997 | normalized growth [23]: 0.979 | normalized growth [24]: 1.05 | normalized growth (locus YGR078C, strain PAC10, active compounds read low): 0.984 | normalized growth [25]: 0.988 | normalized growth [26]: 0.811 and 1.12 | normalized growth [27]: 1.03 | normalized growth [28]: 1.24 | normalized growth (locus YHR087W, strain rtc3, active compounds read low): 0.983 | normalized growth [29]: 0.955 | normalized growth [30]: 1 | normalized growth [31]: 1.04 | normalized growth [32]: 1.01 | normalized growth [33]: 0.969 | normalized growth [34]: 0.997 | normalized growth (locus YJR043C, strain POL32, active compounds read low): 0.98 | normalized growth [35]: 0.967 | normalized growth [36]: 1.23 | normalized growth (locus YJR075W, strain HOC1, active compounds read low): 0.988 | normalized growth [37]: 0.977 | normalized growth [38]: 0.999 | normalized growth [39]: 0.989 | normalized growth (locus YKL190W, strain CNB1, active compounds read low): 0.985 | normalized growth [40]: 0.996 | normalized growth [41]: 1.06 | normalized growth (locus YLR039C, strain RIC1, active compounds read low): 0.792 | normalized growth (locus YLR058C, strain SHM2 (second series), active compounds read low): 0.991 | normalized growth (locus YLR085C, strain ARP6, active compounds read low): 0.831 | normalized growth [42]: 1.01 | normalized growth [43]: 0.949 | normalized growth (locus YLR262C, strain YPT6, active compounds read low): 0.838 | normalized growth [44]: 0.965 | normalized growth [45]: 0.958 | normalized growth (locus YML094W, strain GIM5, active compounds read low): 0.948 | normalized growth [46]: 1 | normalized growth [47]: 0.965 | normalized growth (locus YMR219W, strain ESC1, active compounds read low): 0.985 | normalized growth (locus YMR263W, strain SAP30, active compounds read low): 0.963 | normalized growth [48]: 0.988 | normalized growth [49]: 0.994 | normalized growth [50]: 0.963 | normalized growth (locus YNL153C, strain GIM3, active compounds read low): 0.977 | normalized growth [51]: 0.973 | normalized growth [52]: 0.98 | normalized growth [53]: 1 | normalized growth [54]: 0.995 | normalized growth (locus YNL298W, strain CLA4 (second series), active compounds read low): 0.929 | normalized growth [55]: 0.963 | normalized growth (locus YNL322C, strain KRE1, active compounds read low): 0.988 | normalized growth (locus YNR030W, strain Alg12, active compounds read low): 0.964 | normalized growth [56]: 0.977 | normalized growth [57]: 0.952 | normalized growth [58]: 0.982 | normalized growth [59]: 1.04 | normalized growth [60]: 1.05 | normalized growth [61]: 1 | normalized growth [62]: 0.986 | normalized growth (locus YPL055C, strain LGE1, active compounds read low): 0.847 | normalized growth [63]: 0.992 | normalized growth [64]: 0.973 | normalized growth [65]: 0.994 | normalized growth (locus YPL241C, strain CIN2, active compounds read low): 0.949 | normalized growth [66]: 0.983 | normalized growth [67]: 1.01 | normalized growth [68]: 0.987 | normalized growth [69]: 0.986 | normalized growth (locus YPR135W, strain CTF4, active compounds read low): 0.832 | normalized growth [70]: 0.984 | normalized growth [71]: 0.986

Cn1c(CSCCOc2ccccc2)nnc1SCc1ccc(Cl)cc1Cl
normalized growth [1]: 0.985 | normalized growth [2]: 0.982 | normalized growth [3]: 0.98 | normalized growth [4]: 0.98 | normalized growth [5]: 0.98 | normalized growth [6]: 0.986 | normalized growth [7]: 0.992 | normalized growth [8]: 0.995 | normalized growth [9]: 0.986 | normalized growth [10]: 0.968 | normalized growth [11]: 0.984 | normalized growth [12]: 0.982 | normalized growth [13]: 0.985 | normalized growth [14]: 0.971 | normalized growth [15]: 1.02 | normalized growth [16]: 0.98 | normalized growth [17]: 1 | normalized growth [18]: 0.983 | normalized growth [19]: 0.99 | normalized growth [20]: 0.987 | normalized growth [21]: 0.946 | normalized growth [22]: 0.989 | normalized growth [23]: 1.01 | normalized growth [24]: 1.12 | normalized growth [25]: 0.984 | normalized growth [26]: 0.829 (active) | normalized growth [27]: 0.97 | normalized growth [28]: 1.02 | normalized growth [29]: 0.969 | normalized growth [30]: 0.985 | normalized growth [31]: 0.911 | normalized growth [32]: 0.905 | normalized growth [33]: 1.01 | normalized growth [34]: 0.982 | normalized growth [35]: 0.977 | normalized growth [36]: 0.995 | normalized growth [37]: 0.963 | normalized growth [38]: 0.994 | normalized growth [39]: 0.981 | normalized growth [40]: 0.998 | normalized growth [41]: 1.07 | normalized growth [42]: 1 | normalized growth [43]: 0.982 | normalized growth [44]: 1.01 | normalized growth [45]: 1 | normalized growth [46]: 0.988 | normalized growth [47]: 0.994 | normalized growth [48]: 0.989 | normalized growth [49]: 0.99 | normalized growth [50]: 0.974 | normalized growth [51]: 0.98 | normalized growth [52]: 0.996 | normalized growth [53]: 1 | normalized growth [54]: 0.984 | normalized growth [55]: 0.96 | normalized growth [56]: 0.994 | normalized growth [57]: 0.988 | normalized growth [58]: 1 | normalized growth [59]: 1.14 | normalized growth [60]: 0.992 | normalized growth [61]: 0.986 | normalized growth [62]: 1.03 | normalized growth [63]: 1.03 | normalized growth [64]: 1.04 | normalized growth [65]: 0.99 | normalized growth [66]: 0.979 | normalized growth [67]: 0.986 | normalized growth [68]: 0.982 | normalized growth [69]: 0.969 | normalized growth [70]: 0.983 | normalized growth [71]: 0.988
